Only some compounds are listed: those with a hit (about 21% of all), similar ones and a draw of the others.
HCV inh: qHTS Assay for Inhibitors of Hepatitis C Virus (HCV) | AID 651820, 2012 | Huh7.5.1 HCVcc-Cre infection, luciferase reporter, 44 h | 340,000 tested, 3.4% active | Potency, µM (series often up to 41.8 µM), without a hit: at the top dose activity change, negative = inhibition, most hits filed as inhibitors; note: potency is the fitted concentration of half-maximal effect; % is set by controls: 0 for no effect and ±100 for the full control effect
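Cells seeded at 1,000/well and cultured 4 h, then compounds added followed by HCVcc-Cre virus (~0.5 moi). After 44 h further culture, luciferase substrate was added, plates held 15 min at room temperature, and luminescence read for 15 sec.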
Shiga inhibitor: A qHTS for Small Molecule Inhibitors of Shiga Toxin | Vero cells, Shiga toxin protein synthesis inhibition reporter | inhibition, % at 38.7 µM | 290,000 tested, 9.2% active | AID 2315, 2010; in the data active = inhibition mostly above about 28%, no sharp cut-off; inactive = mostly below about 43%; note: 0% is about no effect
Pf growth 48h: Primary qHTS for delayed death inhibitors of the malarial parasite plastid, 48 hour incubation; P. falciparum luciferase growth in erythrocytes, 48 h; Potency, µM (highest dose often 28.7 µM), without a hit: top-dose activity change, negative = inhibition, actives largely listed as inhibitors; 310,000 tested, 5.9% active; AID 504832, 2011; note: potency is the fitted concentration of half-maximal effect; % is set by controls: 0 for no effect and ±100 for the full control effect
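First compound was added to culture medium, then infected red cells at 0.1% parasitemia and 2% hematocrit (final). After incubation at 37 C under 5% CO2, luciferase detection reagent was dispensed and light output recorded.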
HCMV antiviral: qHTS Assay for inhibitors of the human cytomegalovirus (HCMV) | 410,000 tested, 4.5% active | activity change, negative = inhibition, % at 57.5 µM | AID 1259415, 2018 | HFF cells, HCMV-luciferase reporter, 72 h; hits give low values; in the data active = activity change below about -60%; inconclusive = no clear call, values can overlap the other calls; inactive = above about -39%; note: % is set by controls: 0 for no effect and ±100 for the full control effect
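Compounds were evaluated in HFFs infected with an HCMV luciferase reporter virus (MOI 1 PFU/cell). Luciferase in lysates collected 72 h post infection served as the replication measure.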
Pf growth 96h: Primary qHTS for delayed death inhibitors of the malarial parasite plastid, 96 hour incubation; Potency, µM (titrated, usually from 28.7 µM), inactives show at the highest dose activity change, negative = inhibition, hits mostly inhibitors; P. falciparum luciferase reporter growth, 96 h; 320,000 tested, 6.9% active; AID 504834, 2011; note: potency is the fitted concentration of half-maximal effect; % is set by controls: 0 for no effect and ±100 for the full control effect
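Plates of compound plus infected erythrocytes (2% hematocrit, 0.05% parasitemia final) incubate 96 hours, 37 C, 5% CO2. Detection reagent added; reduced luminescence from the parasites' luciferase reporter flags inhibition.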
CHX counter: Cycloheximide Counterscreen for Small Molecule Inhibitors of Shiga Toxin; 300,000 tested, 12% active; max response, %; AID 2314, 2010; cell reporter, cycloheximide protein synthesis inhibition counterscreen; in the data active = max response mostly above about 13%, no sharp cut-off; inactive = mostly below about 14%; note: read at 38.3 µM for the half of the compounds with a filed dose; 0% is about no effect
* hit, by the source's call; ! = not confirmed by another sample; [ ] = dose if it differs, or a comment. Unless noted, calls come from the whole dose curve; as a rule, active = well fitted inhibition curve with a large enough effect; inconclusive = small, poorly fitted or top-dose-only effect, or another doubt; inactive = no such curve, though single readings can be large or run the other way.

Screening COc1cc(C(=O)N(Cc2ccc(F)cc2)C2CCS(=O)(=O)C2)cc(OC)c1OC (configuration not stated) returned HCV inh 10%, Shiga inhibitor -7, Pf growth 48h inconclusive, HCMV antiviral 24, Pf growth 96h 8.3µM* and CHX counter 0.
`CCCCCCc1cc2cc(S(=O)(=O)c3ccc(F)c(Cl)c3)c(=O)oc2cc1O` gave HCV inh inconclusive, Shiga inhibitor -14, Pf growth 48h inconclusive, HCMV antiviral -102*, Pf growth 96h inconclusive and CHX counter -1.
`CCc1nc(Nc2ccccc2O)c2oc3ccccc3c2n1` gave HCV inh 7%, Shiga inhibitor -5, HCMV antiviral 33, Pf growth 96h -5% and CHX counter -6.
`CC(=O)Nc1cccc(C(=O)N/N=C/c2ccccc2F)c1` gave HCV inh 10%, Shiga inhibitor 28*, Pf growth 48h 225%, HCMV antiviral 100, Pf growth 96h 6.6µM* and CHX counter 46*.
For NS(=O)(=O)c1cccc(NC(=O)c2ccc3nc[nH]c3c2)c1 the results were HCV inh 26%, Shiga inhibitor -4, Pf growth 48h 7%, HCMV antiviral inconclusive, Pf growth 96h inconclusive and CHX counter -2.
`CC(=O)Oc1c(/C=C(\C#N)C(N)=O)[nH]c2ccccc12` gave HCV inh inconclusive, Shiga inhibitor 11, Pf growth 48h 10µM*, HCMV antiviral -21, Pf growth 96h -15% and CHX counter 22.
`O=C(O)CSc1nc2ccccc2o1` gave HCV inh 17%, Shiga inhibitor 78, Pf growth 48h 33%, HCMV antiviral 27, Pf growth 96h -1% and CHX counter 30*.
`CC(C)(C)c1ccc(CN2C3=NCCCN3c3ccccc32)cc1` gave HCV inh 32µM*, Shiga inhibitor -7, Pf growth 48h 3.7µM*, HCMV antiviral -85*, Pf growth 96h 1% and CHX counter -5.
CCOc1ccc(-c2nnc(-c3cccs3)o2)cc1OCC was read as HCV inh inconclusive, Shiga inhibitor 58*, Pf growth 48h 44%, HCMV antiviral 21, Pf growth 96h -17% and CHX counter 24*.
`COc1cc(C2C(C#N)=C(N)N(Nc3ccccc3)C3=C2C(=O)CC(C)(C)C3)ccc1OCc1cccc(F)c1` (configuration not stated) gave HCV inh inconclusive, Shiga inhibitor 17, Pf growth 48h inconclusive, HCMV antiviral 44, Pf growth 96h inconclusive and CHX counter -2.
`CCOc1ccccc1C(=O)NCCCN1CCN(CCCNC(=O)c2ccccc2OCC)CC1` gave HCV inh 10µM*!, Shiga inhibitor 1, Pf growth 48h inconclusive, HCMV antiviral 6, Pf growth 96h inconclusive and CHX counter -4.
`Cc1ccc2[nH]c(C)c(CC(=O)O)c2c1` gave HCV inh 4%, Shiga inhibitor 36, Pf growth 48h inconclusive, HCMV antiviral -10 and CHX counter 7.
Screening COc1ccc(/C=N/NC(=O)CSc2ccccc2)cc1OC returned HCV inh -1%, Shiga inhibitor 13, Pf growth 48h 5%, HCMV antiviral -25, Pf growth 96h -20% and CHX counter 14*.
O=C(Nc1ccc(Cc2ccncc2)cc1)c1ccc(S(=O)(=O)N2CCCC2)cc1 was read as HCV inh 5µM*, Shiga inhibitor -2, Pf growth 48h -22%[5.75 µM], HCMV antiviral -87*, Pf growth 96h 34% and CHX counter -2.
Screening Cc1ccccc1OCCn1cnc2c(N)ncnc21 returned HCV inh 13%, Shiga inhibitor 15, Pf growth 48h 42%, HCMV antiviral -12, Pf growth 96h -29% and CHX counter 11*.
CCCNC(=O)c1c(NC(=O)c2ccc(C)cc2)sc2c1CCCCC2 was read as HCMV antiviral -3.
For CCc1nc2ccccc2c(C(=O)NCc2ccccc2)c1C the results were HCV inh -15%, Shiga inhibitor -14, Pf growth 48h inconclusive, HCMV antiviral -68*, Pf growth 96h inconclusive and CHX counter -5.
For COc1ccc(NC(=O)O/N=C2/CCCc3ccc(OC)cc32)cc1 the results were HCV inh 2.8µM*, Shiga inhibitor 57, Pf growth 48h -7%, HCMV antiviral -73*, Pf growth 96h 7% and CHX counter 11.
Screening O=c1cc(CN2CCN(c3ccccc3F)CC2)c2cc(O)c(-c3ccccc3)cc2o1 returned HCV inh 3%, Shiga inhibitor 18, Pf growth 48h 2.6µM*, HCMV antiviral -30, Pf growth 96h 2.3µM* and CHX counter -2.
COc1ccc(C2CC(=O)c3cnc4c(-c5ccccc5)c(C)nn4c3C2)c(OC)c1 (configuration not stated) was read as HCMV antiviral -5.
`COc1ccc(N(CC(=O)NCCC2=CCCCC2)S(=O)(=O)c2ccc(C)cc2)cc1OC` gave HCV inh -11%, Shiga inhibitor -4, Pf growth 48h inconclusive, HCMV antiviral 9, Pf growth 96h inconclusive and CHX counter -2.
`O=C(Cn1c(=O)nc(-c2ccccc2)c2ccccc21)N1CCN(c2ccc(F)cc2)CC1` gave HCMV antiviral -38.
`O=C(CSc1nc(-c2cccs2)nc2cc(=O)[nH]n12)Nc1ccccc1Cl` gave HCMV antiviral -11.
COc1cc(/C=C/C(=O)OCC(=O)N2CCCc3ccccc32)ccc1OC(F)F was read as HCV inh 11%, Pf growth 48h -23%, HCMV antiviral 20 and Pf growth 96h -3%.
Cc1ccc(C(=O)Nc2cccc(C(=O)O)c2)cc1S(=O)(=O)N1CCCCC1 was read as HCV inh 16%, Shiga inhibitor 132*, Pf growth 48h 47%, Pf growth 96h 28% and CHX counter 87*.
`CC(C)(C)OC(=O)NCc1ccc(CNC(=O)c2nc[nH]c2C(=O)N2CCN(c3ccccc3)CC2)cc1` gave HCV inh inconclusive, Pf growth 48h 13µM*, HCMV antiviral -6 and Pf growth 96h -27%.
O=C(CCCCn1c(=O)[nH]c2ccccc2c1=O)N1CCN(c2cccc(C(F)(F)F)c2)CC1 was read as HCV inh 11µM*, Shiga inhibitor 22, Pf growth 48h inconclusive, HCMV antiviral -34, Pf growth 96h inconclusive and CHX counter -4.
`COc1ccc(-n2nnnc2CNC(=O)C2CC(=O)N(c3ccc(Cl)cc3)C2)cc1` (configuration not stated) gave HCV inh -2%[8.37 µM], Pf growth 48h 0%, HCMV antiviral -35 and Pf growth 96h 13%.
